From ChEMBL document CHEMBL4513135, “CO-ADD screening of IQOG CSIS (Spain) compounds”
Measured potencies and affinities stand elsewhere.

These compounds were tested on Klebsiella pneumoniae. Settings: Concentration 32 ug.mL-1; ASSAY_TEST Inhibition of Bacterial Growth; detection method Absorption (OD600); MEDIA CAMHB; plate type 384well; NBS; CORNING #3640; time 18 hr.
For `N#Cc1cc(C#N)c(NCCCC2CCN(Cc3ccccc3)CC2)nc1N`, the Inhibition was 10.46%. With `Cl.ClCCCN1CCCC1` the Inhibition was 2.47%. `Cn1cc(C=O)c2ccccc21` gave an Inhibition of 2.25%. `CS(=O)(=O)O[C@H]1CC[C@H](OS(C)(=O)=O)CC1` gave an Inhibition of 13.68%. With `N#CC1(Br)C(=NBr)Oc2c(ccc3ccccc23)C1c1cccc([N+](=O)[O-])c1` (stereo not given) the Inhibition was 24.92%. Compound `O=C(N/N=C/c1cccc(Cl)c1)c1cc2ccccc2[nH]1` has an Inhibition of -14.42%. In the case of `O=C1OC(c2ccccc2)=NC1=Cc1ccc(Cl)cc1`, the Inhibition was 7.19%. Compound `CSC1=NC2(CC2c2ccccc2)C(=O)N1C` (stereo not given) has an Inhibition of -3.2%. `CC1CN(C)c2c(C#N)c(-c3ccccc3)c(C#N)c(=N)n21` (stereo not given) was tested, and the Inhibition was 18.9%. With `CCOC(=O)C1=C(C)OC(N)=C(C#N)C1c1cccnc1` (stereo not given) the Inhibition was 0.99%. `COc1ccccc1[C@H]1c2c(ccc3ccccc23)O/C(=N\Br)[C@@]1(Br)C#N` showed an Inhibition of 5.34%. `CC(C)NNC(=O)Cc1c[nH]c2ccccc12` showed an Inhibition of 18.29%. Work on `CC(C)C(=O)N/N=C/c1c[nH]c2ccccc12` yielded an Inhibition of 19.59%. `Nc1c2c(nc3c1C(c1ccc([N+](=O)[O-])cc1)c1ccc4ccccc4c1O3)CCCC2` (stereo not given) showed an Inhibition of -17.7%. Compound `N#Cc1c(N)nc(Cl)c(C#N)c1-c1ccccc1` has an Inhibition of 1.22%. Work on `O[C@H]1CC[C@H](NCc2ccccc2)CC1` yielded an Inhibition of 16.79%. Work on `CCOC(=O)C1=C(C)OC(N)=C(C#N)C1c1ccc(OC)cc1` (stereo not given) yielded an Inhibition of 14.63%. `COc1ccc2c(c1)cc(CN(C)C)n2C` gave an Inhibition of 9.15%. `Cc1ccc(/C=N/NC(=O)c2c[nH]c3ccccc23)cc1` was tested, and the Inhibition was 10.41%. In the case of `Cc1ccc(C=C2N=C(c3ccccc3)OC2=O)cc1`, the Inhibition was 9.43%. With `N#Cc1cc2c(N)n[nH]c2nc1N` the Inhibition was 6.95%. `O=Cc1c(-c2ccc(Br)cc2)nc2ccccn12` was tested, and the Inhibition was 19.86%. Compound `C#CCN(C)c1nc(Sc2ccccc2)c(C#N)c(-c2ccccc2)c1C#N` has an Inhibition of 17.28%. `Cn1ccnc1C1c2ccc3cccnc3c2Oc2nc3c(c(N)c21)CCC3` (stereo not given) gave an Inhibition of 5.38%. For `C#CCNc1ncc(C#N)c(N)n1`, the Inhibition was 3.55%. Compound `N#CC1=C(Cl)Oc2ccc3ccccc3c2C1c1ccccc1` (stereo not given) has an Inhibition of 13.06%. `C#CCN(C)Cc1cc2cc(OCCC3CCN(Cc4ccccc4)CC3)ccc2n1C.Cl` was tested, and the Inhibition was 16.32%. With `O=C(O)C(=Cc1ccccc1)NC(=O)c1ccccc1` the Inhibition was 27.9%. For `COc1ccc2c(c1)cc(CN)n2C`, the Inhibition was 13.36%. `CCOC(=O)/C(C#N)=C\c1ccc([N+](=O)[O-])cc1` gave an Inhibition of 10.6%. With `CCOC(=O)c1cc2cc(O)ccc2n1C(=O)OC(C)(C)C` the Inhibition was 2.98%. `Cn1c(CO)cc2cc(OCCCC3CCN(Cc4ccccc4)CC3)ccc21` was tested, and the Inhibition was -2.86%. With `CCOC(=O)c1c[nH]c2ccc(OCc3ccccc3)cc12` the Inhibition was 12.72%. `Cc1nc2c3cnn(-c4ccccc4)c3ncn2n1` showed an Inhibition of 15.65%. `O=C(NN=Cc1c[nH]c2ccccc12)c1cccc2ccccc12` was tested, and the Inhibition was 12.1%. With `O=C(N[C@H]1CC[C@H](O)CC1)c1ccccc1` the Inhibition was 10.98%. `COc1nc(N)c(C#N)c(-c2ccccc2)c1C#N` was tested, and the Inhibition was 5.51%. `Cc1ccc2[nH]c(=O)c(C=O)cc2c1` gave an Inhibition of 6.41%. With `COc1ccc2c(c1)cc(C(=O)O)n2C` the Inhibition was 11.78%. With `C#CCNc1nc(NCCCC2CCN(Cc3ccccc3)CC2)c(C#N)cc1C#N.Cl` the Inhibition was -17.1%.

Each compound was assayed on Candida albicans. Settings: 32 ug/mL.
`N#Cc1cc(C#N)c(NCCCC2CCN(Cc3ccccc3)CC2)nc1N` gave an Inhibition of 0.89%. For `Cl.ClCCCN1CCCC1`, the Inhibition was 8.26%. `Cn1cc(C=O)c2ccccc21` gave an Inhibition of 1.53%. Work on `CS(=O)(=O)O[C@H]1CC[C@H](OS(C)(=O)=O)CC1` yielded an Inhibition of 3.52%. `N#CC1(Br)C(=NBr)Oc2c(ccc3ccccc23)C1c1cccc([N+](=O)[O-])c1` (stereo not given) gave an Inhibition of 10.2%. Work on `O=C(N/N=C/c1cccc(Cl)c1)c1cc2ccccc2[nH]1` yielded an Inhibition of -0.35%. Compound `O=C1OC(c2ccccc2)=NC1=Cc1ccc(Cl)cc1` has an Inhibition of 1.2%. `CSC1=NC2(CC2c2ccccc2)C(=O)N1C` (stereo not given) was tested, and the Inhibition was 0.11%. For `CC1CN(C)c2c(C#N)c(-c3ccccc3)c(C#N)c(=N)n21` (stereo not given), the Inhibition was 1.63%. Work on `CCOC(=O)C1=C(C)OC(N)=C(C#N)C1c1cccnc1` (stereo not given) yielded an Inhibition of 0.38%. `COc1ccccc1[C@H]1c2c(ccc3ccccc23)O/C(=N\Br)[C@@]1(Br)C#N` was tested, and the Inhibition was 8.63%. Work on `CC(C)NNC(=O)Cc1c[nH]c2ccccc12` yielded an Inhibition of -0.05%. Compound `CC(C)C(=O)N/N=C/c1c[nH]c2ccccc12` has an Inhibition of -0.11%. In the case of `Nc1c2c(nc3c1C(c1ccc([N+](=O)[O-])cc1)c1ccc4ccccc4c1O3)CCCC2` (stereo not given), the Inhibition was -1.86%. With `N#Cc1c(N)nc(Cl)c(C#N)c1-c1ccccc1` the Inhibition was 6.28%. Compound `O[C@H]1CC[C@H](NCc2ccccc2)CC1` has an Inhibition of -0.77%. With `CCOC(=O)C1=C(C)OC(N)=C(C#N)C1c1ccc(OC)cc1` (stereo not given) the Inhibition was 2.59%. With `COc1ccc2c(c1)cc(CN(C)C)n2C` the Inhibition was -0.31%. Compound `Cc1ccc(/C=N/NC(=O)c2c[nH]c3ccccc23)cc1` has an Inhibition of 1.17%. For `Cc1ccc(C=C2N=C(c3ccccc3)OC2=O)cc1`, the Inhibition was -0.14%. Compound `N#Cc1cc2c(N)n[nH]c2nc1N` has an Inhibition of 0.04%. Work on `O=Cc1c(-c2ccc(Br)cc2)nc2ccccn12` yielded an Inhibition of 0.21%. With `C#CCN(C)c1nc(Sc2ccccc2)c(C#N)c(-c2ccccc2)c1C#N` the Inhibition was 1.53%. `Cn1ccnc1C1c2ccc3cccnc3c2Oc2nc3c(c(N)c21)CCC3` (stereo not given) showed an Inhibition of 2.9%. For `C#CCNc1ncc(C#N)c(N)n1`, the Inhibition was 2.29%. In the case of `N#CC1=C(Cl)Oc2ccc3ccccc3c2C1c1ccccc1` (stereo not given), the Inhibition was 2.47%. For `C#CCN(C)Cc1cc2cc(OCCC3CCN(Cc4ccccc4)CC3)ccc2n1C.Cl`, the Inhibition was 3.09%. In the case of `O=C(O)C(=Cc1ccccc1)NC(=O)c1ccccc1`, the Inhibition was 0.44%. In the case of `COc1ccc2c(c1)cc(CN)n2C`, the Inhibition was 2.3%. In the case of `CCOC(=O)/C(C#N)=C\c1ccc([N+](=O)[O-])cc1`, the Inhibition was 5.79%. `CCOC(=O)c1cc2cc(O)ccc2n1C(=O)OC(C)(C)C` showed an Inhibition of 1.56%. With `Cn1c(CO)cc2cc(OCCCC3CCN(Cc4ccccc4)CC3)ccc21` the Inhibition was 2.07%. `CCOC(=O)c1c[nH]c2ccc(OCc3ccccc3)cc12` gave an Inhibition of 0.34%. For `Cc1nc2c3cnn(-c4ccccc4)c3ncn2n1`, the Inhibition was 0.21%. Compound `O=C(NN=Cc1c[nH]c2ccccc12)c1cccc2ccccc12` has an Inhibition of 1.76%. `O=C(N[C@H]1CC[C@H](O)CC1)c1ccccc1` gave an Inhibition of 2.54%. For `COc1nc(N)c(C#N)c(-c2ccccc2)c1C#N`, the Inhibition was 1.23%. With `Cc1ccc2[nH]c(=O)c(C=O)cc2c1` the Inhibition was 1.79%. `COc1ccc2c(c1)cc(C(=O)O)n2C` showed an Inhibition of 31.1%. `C#CCNc1nc(NCCCC2CCN(Cc3ccccc3)CC2)c(C#N)cc1C#N.Cl` showed an Inhibition of 1.71%.
